Data taken from article PMC5540273 (PLoS ONE, 2017).

Legend:
Details in all cases: concentration: 1 μM, replicates: in singlicate; n = 1
[1] = system: LCK
[2] = system: LIMK1
[3] = system: LIMK2
[4] = system: T1, LKB1
T1 construct: gene STK11

[5] = system: T2, LOK
T2 construct: gene STK10

[6] = system: LRRK2
[7] = system: LTK
[8] = system: LYN
[9] = system: T3, LZK
T3 construct: gene MAP3K13

[10] = system: MAK
[11] = system: MAP3K15
[12] = system: MAP3K1
[13] = system: MAP3K2
[14] = system: MAP3K3
[15] = system: MAP3K4
[16] = system: MAP4K2
[17] = system: MAP4K3
[18] = system: MAP4K4
[19] = system: MAP4K5
[20] = system: MAPKAPK2
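Also: KINOMEscan kinase panel screen.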

| SMILES | %Inh [1] | %Inh [2] | %Inh [3] | %Inh [4] | %Inh [5] | %Inh [6] | %Inh [7] | %Inh [8] | %Inh [9] | %Inh [10] | %Inh [11] | %Inh [12] | %Inh [13] | %Inh [14] | %Inh [15] | %Inh [16] | %Inh [17] | %Inh [18] | %Inh [19] | %Inh [20] |
| --- | --- | --- | --- | --- | --- | --- | --- | --- | --- | --- | --- | --- | --- | --- | --- | --- | --- | --- | --- | --- |
| COc1cc2c(cc1OCCN1CCNCC1)ncc1c3ccc(C#N)cc3[nH]c21 | 45% | 0% | 0% | 15% | 42% | 99.3% | 0% | 0% | 100% | 2% | 90.1% | 33% | 4% | 14% | 7% | 51% | 8% | 32% | 5% | 0% |
| O=C(Nc1n[nH]c2cc(-c3ccoc3)ccc12)C1CC1 [SB-738481] | 0% | 14% | 22% | 0% | 0% | 0% | 13% | 11% | 0% | 3% | 10% | 0% | 3% | 50% | 17% | 2% | 0% | 10% | 0% | 0% |
| CC(C)c1nc(-c2cccc(NS(=O)(=O)c3c(F)cccc3F)c2F)c(-c2ccnc(Nc3ccc(N4CCOCC4)nc3)n2)s1 [GSK2008607] | 99.8% | 99.9% | 100% | 9% | 99.8% | 0% | 0% | 98.5% | 95.8% | 100% | 0% | 15% | 97.7% | 80% | 91.7% | 0% | 88% | 40% | 88% | 0% |
| C[C@@H](Oc1cc(-n2cnc3cc(-c4ccnc(NCCS(C)(=O)=O)c4)ccc32)sc1C(N)=O)c1ccccc1Cl [GSK907232] | 67% | 0% | 4% | 0% | 99.1% | 44% | 0% | 0% | 0% | 0% | 6% | 92% | 10% | 0% | 35% | 20% | 85% | 21% | 96.3% | 0% |
| Cc1ccc(F)c(C(=O)Nc2cccc(-c3nn4ccccc4c3-c3ccnc(Nc4cccc(F)c4)n3)c2)c1F [GSK361061] | 97.1% | 33% | 15% | 0% | 98.5% | 6% | 9% | 73% | 0% | 0% | 24% | 31% | 16% | 0% | 44% | 0% | 18% | 25% | 80% | 23% |
| O=C(O)C(F)(F)F.O=C(O)C(F)(F)F.O=c1[nH]ccc2nc(N[C@@H]3CCCNC3)nc(Nc3ccc(S(=O)(=O)N4CCOCC4)cc3)c12 [GSK2177277] | 78% | 0% | 0% | 92.1% | 78% | 88% | 79% | 73% | 59% | 0% | 67% | 22% | 100% | 99.9% | 0% | 100% | 99% | 97.6% | 99.8% | 65% |
| CN(C)Cc1ccc(-c2ccc3c(Nc4ccc(Oc5ccccn5)cc4)ccnc3c2)o1 [GW567148] | 92.9% | 0% | 0% | 0% | 52% | 48% | 0% | 17% | 27% | 13% | 0% | 14% | 0% | 0% | 0% | 5% | 0% | 6% | 61% | 3% |
| Cc1occc1-c1ncc(OC[C@@H](N)Cc2c[nH]c3ccccc23)cc1-c1ccc2[nH]nc(C)c2c1.O=C(O)C(F)(F)F [GSK682037] | 98.2% | 0% | 0% | 0% | 85% | 23% | 42% | 39% | 0% | 3% | 10% | 11% | 96.9% | 98.6% | 22% | 99.3% | 99.4% | 99.2% | 99.6% | 0% |
| O=C(Nc1cccc(-c2nn3ccccc3c2-c2ccnc(Nc3cccc(C(F)(F)F)c3)n2)c1)c1c(F)cccc1F [GSK292658] | 95.2% | 0% | 5% | 0% | 80% | 1% | 3% | 72% | 0% | 25% | 26% | 11% | 0% | 2% | 6% | 6% | 0% | 1% | 15% | 21% |
| COc1cccc(C2=C(Nc3ccc(Cl)c(C(=O)O)c3)C(=O)NC2=O)c1 [SB-390769] | 15% | 13% | 0% | 0% | 0% | 0% | 0% | 8% | 30% | 100% | 24% | 13% | 100% | 0% | 29% | 100% | 0% | 100% | 100% | 26% |
| COC(=O)Nc1nc2ccc(Oc3ccc(NC(=O)Nc4cc(C(F)(F)F)ccc4F)cc3)cc2n1C.Cl [GW692089] | 65% | 0% | 0% | 53% | 99.2% | 1% | 33% | 28% | 49% | 0% | 0% | 2% | 0% | 0% | 0% | 0% | 0% | 0% | 0% | 6% |
| Cl.c1ccc(-c2ccc3c(Nc4ccc5[nH]ccc5c4)ccnc3c2)nc1 [GW440138] | 70% | 0% | 0% | 0% | 51% | 0% | 18% | 47% | 39% | 1% | 0% | 1% | 0% | 0% | 9% | 46% | 0% | 12% | 0% | 9% |
| CN1CCN(CCCNc2nccc(-c3c(-c4ccc(F)cc4)nn4cc(C(F)(F)F)ccc34)n2)CC1 [GW621581] | 36% | 0% | 0% | 5% | 0% | 69% | 0% | 0% | 0% | 3% | 4% | 4% | 0% | 0% | 0% | 0% | 30% | 33% | 0% | 5% |
| COc1ccc(Nc2nccc(NCCNC(=O)c3cc4ccccc4s3)n2)cc1 [GSK1379896] | 19% | 0% | 0% | 1% | 0% | 0% | 0% | 0% | 0% | 27% | 0% | 15% | 0% | 0% | 24% | 0% | 0% | 1% | 8% | 2% |
| Cl.Cl.NCC(C(=O)Nc1cc(Br)c(-c2ccnc3[nH]ccc23)s1)c1ccccc1 (stereo not shown) [GSK1269851] | 28% | 27% | 0% | 78% | 0% | 20% | 0% | 0% | 0% | 1% | 0% | 17% | 13% | 0% | 63% | 13% | 0% | 20% | 0% | 0% |
| FC(F)(F)c1ccc(/C=C/c2cncnc2Nc2ccc3[nH]c(Cc4ccccc4)nc3c2)cc1 [GW709199] | 9% | 0% | 0% | 0% | 13% | 0% | 0% | 1% | 0% | 18% | 0% | 0% | 0% | 1% | 15% | 0% | 0% | 0% | 0% | 3% |
| O=c1[nH]cc(-c2ccc(N3CCOCC3)cc2)c2sc(-c3cn[nH]c3)cc12 [GSK2276055] | 9% | 0% | 0% | 0% | 0% | 0% | 5% | 0% | 0% | 30% | 0% | 16% | 12% | 0% | 21% | 27% | 0% | 1% | 2% | 0% |
| CC(=O)Nc1nc2cnc(Nc3cc(NC(=O)c4cccc(C5(C#N)CC5)c4Cl)ccc3C)nc2s1 | 91.1% | 0% | 0% | 0% | 54% | 0% | 0% | 79% | 6% | 0% | 0% | 0% | 0% | 0% | 10% | 16% | 0% | 17% | 0% | 0% |
| Cc1ccc(C)c(NC(=O)NC2CCN(c3ccnc(Nc4ccc(F)cc4)n3)C2)c1 (stereo not shown) [GSK1379720] | 0% | 9% | 0% | 2% | 0% | 0% | 17% | 4% | 41% | 6% | 0% | 0% | 0% | 0% | 18% | 0% | 0% | 0% | 0% | 23% |
| O=C(Nc1cccc(-c2nn3ccccc3c2-c2ccnc(Nc3cccc(F)c3)n2)c1)c1c(F)ccc(F)c1Cl [GSK357952] | 99.1% | 43% | 0% | 0% | 97.6% | 32% | 10% | 83% | 0% | 22% | 66% | 0% | 20% | 7% | 24% | 0% | 1% | 28% | 51% | 14% |
